# Source: PubChem BioAssay (NCATS)
# Results filed as inconclusive are left out. Entries that show only a call come without a potency. Activity calls are given as the source filed them. Unless noted, calls follow the shape of the dose curve; as a rule, active = well fitted curve in the direction sought with a large enough effect; inconclusive = small, poorly fitted or top-dose-only effect, or another doubt; inactive = no such curve, though single readings can be large; an effect the other way counts as inactive or inconclusive.
# Tests used:
# [1] = target: Pyruvate kinase PKM (Homo sapiens) (UniProt P14618); test: qHTS Assay for Activators of Human Muscle Pyruvate Kinase (AID 954; active = well fitted curve in the direction sought with a large enough effect, not every such curve was filed as active)
# Sequence of Pyruvate kinase PKM (Homo sapiens) (P14618 whole entry, looked up): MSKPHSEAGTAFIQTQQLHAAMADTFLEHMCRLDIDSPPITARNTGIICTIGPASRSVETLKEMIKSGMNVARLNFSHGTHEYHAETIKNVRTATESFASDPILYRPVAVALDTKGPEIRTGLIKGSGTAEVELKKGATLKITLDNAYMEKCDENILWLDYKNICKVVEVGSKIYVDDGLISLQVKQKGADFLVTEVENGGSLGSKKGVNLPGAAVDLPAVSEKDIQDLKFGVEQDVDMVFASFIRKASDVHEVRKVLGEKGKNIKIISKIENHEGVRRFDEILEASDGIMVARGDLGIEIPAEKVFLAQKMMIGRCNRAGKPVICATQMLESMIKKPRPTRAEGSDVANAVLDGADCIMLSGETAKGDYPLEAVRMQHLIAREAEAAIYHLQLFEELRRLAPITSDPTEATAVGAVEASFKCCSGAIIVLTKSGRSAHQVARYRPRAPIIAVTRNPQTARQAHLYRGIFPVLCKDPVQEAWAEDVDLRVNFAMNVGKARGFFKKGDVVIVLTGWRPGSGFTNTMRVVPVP
# Procedure, shortened: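 Compound pinned into substrate mix (0.5 mM PEP, 0.1 mM ADP), then 0.1 nM PKM2 added; 1 h, RT. Stop/detection luciferase reagent added, luminescence read. Normalized to no-inhibition and no-enzyme or reference-inhibitor controls.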
# [2] = target: alpha-glucosidase (Oryza sativa, rice) (UniProt Q653V4); test: Counterscreen for Glucocerebrosidase Inhibitors: qHTS Assay for Rice alpha-Glucosidase at pH 5.0 (AID 997)
# Procedure, shortened: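 Endpoint fluorogenic assay at pH 5.0: compounds (0.7 nM to 77 uM) titrated against 4 nM rice enzyme and 400 uM 4-MU-alpha-glucoside for 20 min at room temperature; NaOH/glycine stop, read ex 365/em 440 nm, Hill-fitted AC50.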
# [3] = target: N-terminal Xaa-Pro-Lys N-methyltransferase 1 (Homo sapiens) (UniProt Q9BV86); test: Confirmatory qHTS for Inhibitors of N-terminal methyltransferase 1 (NTMT1): MTaseGlo Assay (AID 1645874);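 also: luminescence from SAH made as NTMT1 methylates SPKRIA peptide using SAM; series mostly up to about 100 µM; nearly all actives have a fitted effect of over 65% in size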
# Sequence of N-terminal Xaa-Pro-Lys N-methyltransferase 1 (Homo sapiens) (Q9BV86 whole entry, looked up): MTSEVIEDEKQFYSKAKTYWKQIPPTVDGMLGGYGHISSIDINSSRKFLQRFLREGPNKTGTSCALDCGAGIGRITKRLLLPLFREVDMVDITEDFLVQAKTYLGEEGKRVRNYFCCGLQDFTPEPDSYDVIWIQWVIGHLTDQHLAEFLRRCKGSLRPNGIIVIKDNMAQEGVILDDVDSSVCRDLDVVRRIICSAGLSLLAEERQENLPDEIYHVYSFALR
# Procedure, shortened: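 Inhibition was derived from luminescence after SAH-to-ATP conversion, scaled between no-enzyme and DMSO wells, then fitted by 4-parameter Hill. Conditions: 125 nM NTMT1, 100 uM SAM, 1 uM SPKRIA, 30 min RT.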
# [4] = target: Cytochrome P450 2C9 (Homo sapiens) (UniProt P11712); test: Cytochrome P450 family 2 subfamily C member 9 (CYP2C9) small molecule antagonists: luciferase biochemical (cell-free) qHTS assay (AID 1645842; active = well fitted curve in the direction sought with a large enough effect in the repeat runs; an effect the other way counts as inactive or inconclusive; also: potency is read from the fitted curve at half-maximal effect; nearly all actives have a fitted effect of over 55% in size)
# Sequence of Cytochrome P450 2C9 (Homo sapiens) (P11712 whole entry, looked up): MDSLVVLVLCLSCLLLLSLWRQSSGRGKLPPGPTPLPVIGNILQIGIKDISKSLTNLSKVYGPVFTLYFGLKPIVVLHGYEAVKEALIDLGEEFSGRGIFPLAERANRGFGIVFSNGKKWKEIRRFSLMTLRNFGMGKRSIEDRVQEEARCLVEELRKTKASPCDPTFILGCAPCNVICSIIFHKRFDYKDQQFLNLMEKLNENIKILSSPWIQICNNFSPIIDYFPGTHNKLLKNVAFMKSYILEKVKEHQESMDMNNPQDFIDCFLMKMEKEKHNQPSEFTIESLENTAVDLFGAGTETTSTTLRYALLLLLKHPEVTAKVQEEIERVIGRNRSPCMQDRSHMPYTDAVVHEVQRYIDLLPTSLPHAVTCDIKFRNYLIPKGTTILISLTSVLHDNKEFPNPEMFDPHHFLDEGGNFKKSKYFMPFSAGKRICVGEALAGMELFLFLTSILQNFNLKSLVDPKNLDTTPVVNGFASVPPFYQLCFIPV
# Procedure, shortened: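 P450-Glo CYP2C9 system: proluciferin substrate with enzyme in mix containing 0.4% BSA, 10 min at room temperature, then NADPH regeneration solution added and incubated 1 h at 37C. Detection reagent stopped reaction; luminescence read after 20 min as RLU.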
# [5] = Primary qHTS for small molecule stabilizers of the endoplasmic reticulum resident proteome: Secreted ER Calcium Modulated Protein (SERCaMP) assay (AID 1508630)
# Procedure, shortened: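 The SH-SY5Y reporter protocol was run at 3 concentrations up to 38.3 uM (primary) or 11 concentrations (follow-up): 16 h compound, 100 nM thapsigargin for 4 h, then extracellular luciferase luminescence.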
# [6] = tested on: Zika virus NS2B-NS3 protease (unlinked complex); test: Primary screen GU Rhodamine qHTS for Zika virus inhibitors: Unlinked NS2B-NS3 protease assay (AID 1347159); also: nearly all actives have a fitted effect of over 60% in size
# Procedure, shortened: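 In dose–response format, inhibition of unlinked protease (25 nM) was measured with 1.5 microM bis-peptide Rhodamine110 substrate. Aprotinin served as the intraplate control.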
# [7] = target: Luciferin 4-monooxygenase (Photinus pyralis) (UniProt P08659); test: Primary firefly luciferase (FLuc) qHTS assay for identification of artifact compounds. (AID 1845220); also: nearly all actives have a fitted effect of over 60% in size
# Procedure, shortened: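 Enzymatic FLuc inhibition assay: compounds pre-exposed to luciferin/ATP (10 uM each) for 15 min, then purified P. pyralis enzyme at 10 nM added. Read-out: luminescence at 5 min.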
# [8] = Primary fluorescence-based thiol-reactive (MSTI) qHTS assay for identification of artifact compounds. (AID 1845221);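 also: series mostly up to about 54 µM; thiol-reactive compounds lower the probe fluorescence signal; nearly all actives have a fitted effect of over 65% in size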
# Procedure, shortened: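 Thiol-reactive compounds detected by quenching of 4 uM MSTI fluorescence (525/598 nm) after 1 h room-temperature dark incubation in PBS pH 7.4, 2% DMSO. qHTS titration; percent inhibition Hill-fitted against Acetyl-MSTI/MSTI controls.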
# [9] = Primary redox qHTS assay for identification of artifact compounds. (AID 1845223)
# Procedure, shortened: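 Redox-cycling detection via DTT (250 uM final) oxidation coupled to Amplex Red (25 uM)/HRP (250 mU/mL) in HBSS. 15 min preincubation plus 30 min after DTT, room temperature. Ex/Em 525/598 nm; 4-parameter Hill fit against DMSO and 10 uM DA3003.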
# [10] = Primary qHTS for inhibitors of nuclear receptor binding SET domain protein 2 (NSD2) in an isogenic RCH-ACV NSD2 p.E1099K mutant (9B) (AID 1645876); also: nearly all actives have a fitted effect of over 70% in size
# [11] = Primary qHTS for inhibitors of nuclear receptor binding SET domain protein 2 (NSD2) in an RCH-ACV wild type WT cells (2C) (AID 1645877); also: nearly all actives have a fitted effect of over 70% in size
# [12] = NCATS anti-infectives library activity on HEK293 viability as a counter-qHTS vs the C. elegans viability qHTS (AID 1745854);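 also: HEK293 cells exposed to compounds for 24 hr before the viability read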
# Procedure, shortened: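 Compound titrations (final up to 41.7 uM) were incubated with HEK293 cells for 24 hr at 37C under 5% CO2. Viable cells were quantified with CellTiter-Glo after 10 min at ambient temperature.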
# [13] = target: Glutathione peroxidase 1 (Homo sapiens) (UniProt P07203); test: Primary qHTS Assay for Inhibitors of Recombinant Selenoprotein Glutathione Peroxidase 1 (GPX1) (AID 1845191); also: nearly all actives have a fitted effect of over 65% in size
# Sequence of Glutathione peroxidase 1 (Homo sapiens) (P07203 whole entry, looked up): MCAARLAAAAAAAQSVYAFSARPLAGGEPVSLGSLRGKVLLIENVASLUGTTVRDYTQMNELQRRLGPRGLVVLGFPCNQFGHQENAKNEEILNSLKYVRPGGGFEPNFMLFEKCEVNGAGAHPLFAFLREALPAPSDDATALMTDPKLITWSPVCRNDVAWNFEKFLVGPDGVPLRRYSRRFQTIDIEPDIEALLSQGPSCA
# Procedure, shortened: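 GR-coupled readout: NADPH consumption tracked by fluorescence, ex 340/em 450 nm, at t=0 and after 15 min at RT. Final mix 10 nM GPX1, 1 mM GSH, 0.5 mM CHP, 0.5 mM NADPH, 100 nM GR, 0.01% BSA, following 30 min enzyme–compound preincubation.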
smiles,measurement,setting,value
O=C(Nc1cc(C(=O)Nc2ccc(S(=O)(=O)O)cc2S(=O)(=O)O)cc(C(=O)Nc2ccc(S(=O)(=O)O)cc2S(=O)(=O)O)c1)Nc1cc(C(=O)Nc2ccc(S(=O)(=O)O)cc2S(=O)(=O)O)cc(C(=O)Nc2ccc(S(=O)(=O)O)cc2S(=O)(=O)O)c1,outcome,[1],inactive
same,outcome,[2],inactive
N#C/C(=C\c1ccc(-c2ccc(Cl)c(C(=O)O)c2)o1)c1nc2ccccc2[nH]1,Potency,[3],inactive
Cc1ccc(Nc2nnc(-c3ccc(C)c(S(=O)(=O)NCc4nc5ccccc5[nH]4)c3)c3ccccc23)cc1,Potency,[4],5.35 µM (active)
C=C1c2c(Cl)ccc(O)c2C(O)=C2C(=O)[C@]3(O)C(O)=C(C(N)=O)C(=O)[C@@H](N(C)C)[C@@H]3[C@@H](O)C12 (stereo partly drawn),Potency,[5],inactive
C/C=C/C[C@@H](C)[C@@H](O)[C@H]1C(=O)N[C@@H](CC)C(=O)N(C)CC(=O)N(C)[C@@H](CC(C)C)C(=O)N[C@@H](C(C)C)C(=O)N(C)[C@@H](CC(C)C)C(=O)N[C@@H](C)C(=O)N[C@H](C)C(=O)N(C)[C@@H](CC(C)C)C(=O)N(C)[C@@H](CC(C)C)C(=O)N(C)[C@H](C(C)C)C(=O)N1C,Potency,[6],inactive
same,Potency,[7],inactive
same,Potency,[8],inactive
same,Potency,[9],inactive
CC1(C)CC[C@]2(C(=O)O)CC[C@]3(C)C(=CC[C@@H]4[C@@]5(C)C[C@@H](O)[C@H](O)C(C)(C)[C@@H]5CC[C@]43C)[C@@H]2C1,Potency,[10],inactive
same,Potency,[11],inactive
same,outcome,[12],inactive
same,Potency,[13],inactive
